The values below come from PubChem BioAssay AID1347165 (National Center for Advancing Translational Sciences (NCATS), 2019).

The structures appear in SMILES notation. Out of some 220,000 compounds screened, about 5,700 (2.6%) were called active. Where a call stands in place of a potency, no number is given. About 18% were inconclusive and are not listed. This is one part of a sample in which actives are shown more often than they occur. Calls come from the whole dose curve; as a rule, active = well fitted inhibition curve with a large enough effect; inconclusive = small, poorly fitted or top-dose-only effect; inactive = no such curve, though single readings can be large or run the other way.
Potency is the fitted concentration of half-maximal effect.

Lysine-specific demethylase 5B (Homo sapiens), sequence (Q9UGL1 whole entry, looked up): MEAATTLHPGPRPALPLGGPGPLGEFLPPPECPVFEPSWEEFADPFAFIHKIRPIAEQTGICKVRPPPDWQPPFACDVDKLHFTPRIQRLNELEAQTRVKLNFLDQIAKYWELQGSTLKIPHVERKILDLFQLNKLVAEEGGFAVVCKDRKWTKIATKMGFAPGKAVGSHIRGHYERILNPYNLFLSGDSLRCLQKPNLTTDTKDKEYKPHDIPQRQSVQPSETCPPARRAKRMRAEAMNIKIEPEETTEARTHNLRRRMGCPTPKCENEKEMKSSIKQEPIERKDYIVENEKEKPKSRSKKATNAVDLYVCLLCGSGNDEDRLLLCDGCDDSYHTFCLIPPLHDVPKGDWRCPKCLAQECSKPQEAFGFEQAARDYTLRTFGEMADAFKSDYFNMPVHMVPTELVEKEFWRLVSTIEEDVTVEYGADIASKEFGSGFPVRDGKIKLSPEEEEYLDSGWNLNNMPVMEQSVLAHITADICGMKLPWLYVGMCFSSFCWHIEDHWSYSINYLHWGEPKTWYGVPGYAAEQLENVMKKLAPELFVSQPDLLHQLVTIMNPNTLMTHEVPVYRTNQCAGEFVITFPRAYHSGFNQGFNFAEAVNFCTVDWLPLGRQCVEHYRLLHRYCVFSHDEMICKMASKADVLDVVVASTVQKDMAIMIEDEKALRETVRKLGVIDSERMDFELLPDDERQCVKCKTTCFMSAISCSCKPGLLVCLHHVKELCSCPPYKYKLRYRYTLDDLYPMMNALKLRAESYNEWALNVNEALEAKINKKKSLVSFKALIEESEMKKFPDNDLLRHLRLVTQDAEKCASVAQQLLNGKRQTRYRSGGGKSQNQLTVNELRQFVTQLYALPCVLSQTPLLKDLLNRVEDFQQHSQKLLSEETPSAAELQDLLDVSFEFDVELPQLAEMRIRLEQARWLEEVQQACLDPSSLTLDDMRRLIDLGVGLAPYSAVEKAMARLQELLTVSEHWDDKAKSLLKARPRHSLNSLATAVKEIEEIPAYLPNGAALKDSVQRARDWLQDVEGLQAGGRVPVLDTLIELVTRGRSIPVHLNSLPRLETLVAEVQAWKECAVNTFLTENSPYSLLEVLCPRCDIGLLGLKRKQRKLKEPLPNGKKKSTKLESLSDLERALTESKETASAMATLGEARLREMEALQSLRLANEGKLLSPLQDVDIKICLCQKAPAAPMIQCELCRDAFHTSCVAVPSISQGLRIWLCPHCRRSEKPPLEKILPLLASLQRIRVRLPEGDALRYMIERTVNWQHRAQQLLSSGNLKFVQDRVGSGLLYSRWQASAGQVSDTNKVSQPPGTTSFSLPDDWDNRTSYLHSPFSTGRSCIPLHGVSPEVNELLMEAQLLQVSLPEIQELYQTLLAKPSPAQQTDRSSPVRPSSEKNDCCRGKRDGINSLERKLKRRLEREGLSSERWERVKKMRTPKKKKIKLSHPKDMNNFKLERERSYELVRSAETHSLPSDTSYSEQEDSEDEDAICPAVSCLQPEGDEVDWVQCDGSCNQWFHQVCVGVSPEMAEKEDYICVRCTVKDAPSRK

This assay deals with Lysine-specific demethylase 5B (Homo sapiens) (UniProt Q9UGL1). The assay can be described thus: Primary screen for KDM5B Histone Demethylases FDH-coupled qHTS. Note: nearly all actives have a fitted effect of over 70% in size. Conditions: FDH-coupled NADH fluorescence (FDH is formaldehyde dehydrogenase); series mostly up to 57.7 µM. Put shortly:
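qHTS format, multiple compound concentrations. Buffer 50 mM HEPES pH 7.5/0.01% Tween-20; 200 nM KDM5BΔAP final; 10 min compound preincubation; substrate-mix levels 12.5 µM peptide, 25 µM α-KG, 0.25 mM NAD⁺; 30 min RT; ΔRFU.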
Take `COC1CN(c2cccc(F)c2)C12CCN(C1CCOCC1)CC2` (stereo not given): the Potency entry is “inactive”.
The result for `CCn1cnnc1CC1CCN(C(=O)C2CCN(Cc3nc(-c4cccc(C)c4)oc3C)CC2)CC1` reads “inactive”; that for `O=C(O)c1cccc(NC(NC(=O)c2cccs2)C(=O)c2ccccc2)c1` (stereo not given), “inactive”.
`CC1(C)CC(=O)C2=C(C1)Nc1nc(N)[nH]c(=O)c1C2c1ccc2c(c1)OCO2` (stereo not given): the Potency result is “inactive”.
`CC1=NS(=O)(=O)N(Cc2ccccc2)C=C1C(=O)OCc1noc(C)n1`: the Potency result is “inactive”.
The result for `Cc1oc(-c2cccs2)nc1CC(=O)N1CCCC1c1ccccc1` (stereo not given) reads “inactive”; that for `Cc1ccc(N(CC(=O)NC2CCCCCCC2)S(=O)(=O)N(C)C)cc1`, “inactive”; that for `CCOc1ccc(C(=O)Nc2ccc3oc(C)nc3c2)cc1OCC`, “inactive”.
For the compound `COc1cccc(C(=O)Nc2ccc3c(c2)CN(Cc2ccc(OC)cc2OC)C(=O)CO3)c1`, the Potency entry was “inactive”.
As for `CC1(C)CC(NC(=O)Nc2ccc(OC(F)(F)F)cc2)CC(C)(C)N1`, the Potency entry was “inactive”.
With `COc1cccc(CNC(=O)N2CCN(Cc3ccc(Br)s3)CC2)c1`, the Potency entry was “inactive”.
As to `COc1ccc(CN[C@@H]2CCC[C@@H](C(=O)NCc3cc(C)on3)CC(=O)N(C)C2)cn1`, the Potency result is “inactive”.
Regarding `COc1ccccc1CN1CCC(N2CCN(c3ccccc3OC)CC2)CC1`, the Potency entry is “inactive”.
Regarding `Cc1cc(C)c(-c2nc3ncccc3[nH]2)[nH]1`, the Potency is 35.5 µM (active).
In the case of `COCc1nc2nccc(-c3ccccc3)n2n1` it was 31.6 µM (active).
The result for `O=C(NC1CCN(c2nc3ncccc3o2)CC1)c1ccc(Cl)nc1` reads 25.1 µM (active).
The result for `Cc1nn2c(c1-c1ccccc1C(C)C)N(C(=O)c1cccc(C#N)c1)CCC2` reads “inactive”; that for `Cc1ccc(OCc2nc3ccc(F)cc3[nH]2)cc1`, “inactive”; that for `Cc1ccc(C(=O)NC2CCN(c3cnn(CC4CC4)c(=O)c3)CC2)c(C)c1`, “inactive”.
As for `Cc1cc(Cl)ccc1-c1ccc(CN)cc1`, the Potency result is “inactive”.
Regarding `CC(=O)Nc1cc(C(=O)NCc2ccc(F)cc2)ccc1Sc1ccc(F)cc1`, the Potency result was “inactive”.
Consider `O=C(Nc1cccc(Cl)c1)[C@@H]1C[C@H](c2ccc(F)cc2)N([S+](=O)([O-])C2CC2)C1`, for which the Potency entry was “inactive”.
In the case of `O=C(c1ccc(-c2ccc(N3CCCCC3)nc2)cc1)N1CCOCC1` it was 28.2 µM (active); in that of `COC(=O)CNC(=O)c1nc(-c2ccc([S+](C)(=O)[O-])cc2)c2ccccn12`, “inactive”.
The result for `COC(=O)c1ccc(/C=C2\CCc3c(C)cc(C)cc3C2=O)cc1` reads “inactive”.
Regarding `O=C(NC1CCN(c2cc(-c3ccc(Cl)cc3)[nH]n2)CC1)c1ccccc1F`, the Potency entry was “inactive”.
Take `Cc1nc(-c2cn(C3CCCN(C(=O)c4cccs4)C3)nn2)no1` (stereo not given): the Potency result was “inactive”.
As to `O=C(c1ccccc1F)N1CCN(C(=O)c2c[nH]c3ccccc23)CC1`, the Potency entry was “inactive”.
In the case of `COc1ccc(N2C(=O)C(C)CS2(=O)=O)cc1S(=O)(=O)Nc1ccc(N2CCCC2)cc1` (stereo not given) it was “inactive”.
As for `COc1cccc(CNC(=O)N2CCCC3(C2)Nc2cccnc2NC3=NC2CCCC2)c1` (stereo not given), the Potency is 28.2 µM (active).
`CCN1CCC(N(C(=O)c2cc3ccccc3n2C)C2CC2)CC1`: the Potency entry was “inactive”.
The result for `CCc1cccc(CC)c1NC(=O)C(C)Sc1ccc(C)cc1` (stereo not given) reads “inactive”.
In the case of `CCC(C)c1ccc(NC(=S)N2CCCC2)cc1` (stereo not given) it was “inactive”.
The result for `Cn1c(CN2CCOCC2)nnc1C1CCN(c2ncccc2C#N)CC1` reads 31.6 µM (active).
Consider `CN1[C@@H](CCC(=O)N2CCN(c3ccccn3)CC2)CNC(=O)[C@@H]2[C@H]1CCN2Cc1csnn1`, for which the Potency was 28.2 µM (active).
In the case of `C[S+](=O)([O-])c1ccc(-c2cnc3n[nH]c(-c4ccccc4)c3n2)cc1` it was 35.5 µM (active); in that of `Cc1ccc(CN2CCC(Oc3cnc4c(ccn4CCN[S+](C)(=O)[O-])c3)CC2)c(F)c1`, 31.6 µM (active).
For `Cc1ccc2[nH]c(=O)c(CCC(=O)NCc3ccncc3)cc2c1`, the Potency is 25.1 µM (active).
In the case of `O=C(NCc1nnc2ccccn12)C1NCCc2[nH]cnc21` (stereo not given) it was “inactive”; in that of `Brc1ccc(-c2noc(-c3ccccc3)n2)o1`, “inactive”.
Regarding `Cc1ccc(-c2nc(C#N)c(NCCCn3ccnc3)o2)cc1`, the Potency entry is “inactive”.
As to `COc1cccc2c1CCN=C2C[C@H]1CN(C(=O)C(C)(C)C)CC[C@H]1CC(=O)O`, the Potency is 35.5 µM (active).
As to `COc1ccc(C(C)=O)cc1CN1CCN(C/C=C/c2ccccc2)CC1`, the Potency entry is “inactive”.
With `CCC(C(=O)Nc1ccc2c(c1)CN(Cc1cc(F)cc(F)c1)C(=O)CO2)c1ccccc1` (stereo not given), the Potency result is “inactive”.
`CCOc1ccc(CC(=O)N2CCC(Cc3nc(-c4cnccn4)no3)CC2)cc1`: the Potency entry was “inactive”.
For the compound `COc1ccc(-c2nccc3c(=O)cc(N(C)c4ccccc4)oc23)cn1`, the Potency entry is “inactive”.
In the case of `CN(C)C[C@@H]1CN(c2ncccn2)C[C@H]1NC(=O)CCc1ccccc1` it was 28.2 µM (active); in that of `CCCn1nc(C(=O)NCc2cccc(OC)c2)c2ccccc2c1=O`, “inactive”.
The result for `CCc1c(C)sc(NC(=O)C(CC)CC)c1C#N` reads “inactive”.
In the case of `CCc1ccc(-n2nc(C)c3c(C(F)(F)F)cc(OCC(=O)NC(C)C)nc32)cc1` it was “inactive”.
Regarding `O=C(/C=C/c1ccc(F)cc1)NNC(=O)c1ccc(NC(=O)C2CCCCC2)cc1`, the Potency result is “inactive”.
Turning to `Cc1noc(C)c1CC(=O)N1CCC(c2n[nH]c(=O)n2Cc2ccc(F)cc2)CC1`, the Potency entry is “inactive”.
On to `Cn1c(=O)c2c(ncn2CCC(=O)Nc2ccc(F)cc2F)n(C)c1=O`, for which the Potency entry is “inactive”.
Turning to `Cn1cccc1CN1CCC2(CC1)CNc1ccccc1[S+](=O)([O-])N2`, the Potency entry was “inactive”.
On to `CC(C)(C)c1ccnc(N[C@H]2CO[C@H]3[C@@H]2OC[C@H]3OC(=O)Nc2cccc(C(F)(F)F)c2)n1`, for which the Potency result is “inactive”.
For `Cc1oc2ccn(Cc3ccccc3F)c(=O)c2c1C(=O)NCCCN1CCCCC1C` (stereo not given), the Potency entry was “inactive”.
In the case of `CSc1ncc(C(=O)NCCCc2ccccc2)c(C)n1`, the Potency result is “inactive”.
Take `COCCN1C(=O)c2cccn2CC1CNC(=O)c1ccccc1F` (stereo not given): the Potency entry was “inactive”.
As to `COCCc1noc(-c2ccc(NC(C)c3ncccc3C)nc2)n1` (stereo not given), the Potency is 28.2 µM (active).
As to `Cn1cc(CN2C[C@@H](CO)[C@H](C(=O)NC3CC3)C2)cn1`, the Potency entry was “inactive”.
